Shown is part of a subset that was picked to be rich in hits.
14-3-3g Raf – modulators of 14-3-3 gamma protein binding, primary screen, biochemical, fluorescence polarization; 14-3-3 protein gamma (Homo sapiens), P61981; FP, 14-3-3gamma / TMR-pS259-Raf peptide binding; inhibition, % at 40 µM; actives 0.19% (n = 160,000); AID 422, 2006; in the data active = inhibition above about 30%
Large screens that a line does not name were inactive.

Cc1cccc(N(CC(=O)NC2CC3CCC2C3)S(=O)(=O)c2ccccc2)c1C (centres undefined)	none
CCOc1ccccc1CN1C(=O)CCC1(C)C(=O)NC1CCC(C)CC1 (centres undefined)	none
Cc1ccnc(NC(=O)c2cn(C3CCCC3)c(=O)c3c2c2ccccc2n3C)c1	none
CCC1=NNc2cccc3c(OC)ccc1c23	14-3-3g Raf 141.8
CCC(=O)N1CCc2cc(S(=O)(=O)N3CCCCC3c3cccnc3)ccc21 (centres undefined)	none
CNc1nc2c(c(=O)n(C)c(=O)n2C)n1CC(O)COc1ccccc1C (centres undefined)	none
O=C(Nc1ccc(Cl)cc1)c1ccc(-n2cnnn2)cc1	none
Cc1c(Cl)c(C)c([N+](=O)[O-])c(O)c1C=Nc1cccc(C(=O)O)c1	none
COc1ccccc1-c1coc2c(CN3CCOCC3)c(O)ccc2c1=O	14-3-3g Raf 30.3
CCS(=O)(=O)Nc1ccc(C2=NN(S(=O)(=O)CC)C(c3ccccc3F)C2)cc1 (centres undefined)	none
COc1ccc2oc(=O)c(C(=O)NCc3ccccc3)cc2c1	none
CC(=O)N1c2ccc(S(=O)(=O)CCC(=O)Nc3ccc(Br)cc3C)cc2CC1C (centres undefined)	none
CC(C)C1=CC23CCC4C(C)(C(=O)O)CCCC4(C)C2CC1C1C(=O)OC(=O)C13 (centres undefined)	14-3-3g Raf 47
CCC(=O)N1CCc2cc(Br)cc(S(=O)(=O)N3CCCc4ccccc43)c21	none
CC(C)(C)n1nc2c(c1NC(=O)C1(c3ccc(Cl)cc3)CCCC1)CS(=O)C2 (centres undefined)	none
CCCCCCSc1nnc2c(n1)OC(c1cccnc1)Nc1ccccc1-2 (centres undefined)	14-3-3g Raf 68
C=CCOC(=O)CCC1CCCCC1	none
COc1ccc(NC(=O)c2ccc3c(=O)n(Cc4ccccc4)c(=S)[nH]c3c2)cc1	none
O=C(O)CC(c1ccco1)N1C(=O)C2C3CCC(C3)C2C1=O (centres undefined)	none
Cc1cccc(-n2c(C)nc3cc(C(=O)NCCc4ccccc4)ccc32)c1	none
CCCSc1nnc2c(n1)OC(c1ccncc1)Nc1ccccc1-2 (centres undefined)	none
COc1ccc(S(=O)(=O)NCCC(=O)NCc2cccnc2)cc1	14-3-3g Raf 55.9
Cc1nn(C(=O)c2ccc(Br)cc2)c(C)c1Sc1ccc([N+](=O)[O-])cc1	none
COc1cc(Br)c(C2Nc3ccccc3NC3=C2C(=O)CC(c2ccc(C)cc2)C3)cc1OC (centres undefined)	none

High-throughput results: PubChem, Emory University Molecular Libraries Screening Center
